# Compound activity from PubChem BioAssay.
# HT1080 IDH1KD tx – toxicity to HT-1080 IDH1 knockdown cells (counter line); HT-1080 IDH1 knockdown viability, ATP luminescence, 48 h; actives 2% (n = 360,000); Potency, µM (top dose mostly 46.1 µM), without a hit: at the top dose activity, negative = toxicity, hits mostly cytotoxic; AID 686971;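 also: 0% = DMSO wells and -100% = cell-free medium wells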
#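 Knockdown cells (IDH1KD HT-1080) received compounds 2 h after plating at 750 cells/well and were kept 48 h at 37 °C in 5% FBS RPMI. A CellTiter-Glo luminescence read gave % activity for curve fitting.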
# HT1080NT lethal – kills 2HG-producing HT-1080-NT fibrosarcoma cells. actives 1.6% (n = 360,000). HT-1080-NT fibrosarcoma viability, CellTiter-Glo ATP luminescence, 48 h. AID 686970. Potency, µM (highest dose often 46.1 µM), for the others: top-dose activity, negative = less viability, actives largely listed as cytotoxic;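 also: NT is the 2HG producing partner of a matched IDH1 knockdown line; 0% = DMSO-treated cells and -100% = media-only wells without cells; nearly all actives have a fitted effect of over 55% in size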
#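 Fibrosarcoma NT cells, 750 per well in 5% FBS RPMI, were exposed to compound for 48 hours. Viability: CellTiter-Glo luminescence.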
# MCF10A rereplic – inducers of DNA re-replication in MCF 10A breast cells; MCF 10A DNA re-replication, Hoechst nuclear intensity, 48 h; Potency, µM (top dose mostly 46.1 µM), without a hit: at the highest dose activity, positive = re-replication, most hits filed as activators; actives 2.9% (n = 350,000); also: % of control where 0% means no effect; nearly all actives have a fitted effect of over 50% in size
# KB-V1 MDR tox – KB-V1 MDR subline cytotoxicity; actives 3.4% (n = 400,000); KB-V1 MDR cells viability, CellTiter-Glo, 72 h; Potency, µM (titrated, usually from 46.1 µM), actives largely listed as cytotoxic; also: % is scaled to controls: 0 for no effect and ±100 for the full control effect; nearly all actives have a fitted effect of over 60% in size
#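 Cytotoxicity toward P-gp-expressing KB-V1 cells was determined as loss of CellTiter-Glo luminescence after 72 h at 37 degrees C. Compounds were tested in quantitative HTS format across a concentration range, with curves fitted to normalized data.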
# SW480 rereplic – inducers of DNA re-replication in SW480 colon cancer cells; SW480 DNA re-replication, Hoechst DNA content imaging, 48 h; Potency, µM (highest dose often 46.1 µM), for the others: top-dose re-replication activation, usual class: activators; actives 1.8% (n = 340,000); AID 624297; also: % of control where 0% means no effect; nearly all actives have a fitted effect of over 55% in size
#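 Readout is total intensity of Hoechst-stained nuclei, excited at 405 nm and collected at 500-530 nm. Compound treatment lasted 48 hr at 37 C in 5% CO2 before staining.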
# KB-3-1 cytotox – KB-3-1 parental cell cytotoxicity. KB-3-1 viability, CellTiter-Glo ATP luminescence, 72 h. Potency, µM (titrated, usually from 46.1 µM), actives largely listed as cytotoxic. actives 1.4% (n = 400,000); also: % is scaled to controls: 0 for no effect and ±100 for the full control effect; nearly all actives have a fitted effect of over 60% in size
#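 Viability of parental KB-3-1 cells, measured by CellTiter-Glo luminescence, followed a 72 h incubation at 37 °C with pinned compounds in phenol-red-free DMEM containing 10% FBS.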
# Active calls of the source: *; i = inactive; ? = inconclusive; . = no result shown; [ ] = another dose, or the depositor's remark. The list is not random: actives were taken first. Their share in the collection is about 8%. Calls follow the shape of the dose curve; as a rule, active = well fitted curve in the direction sought with a large enough effect; inconclusive = small, poorly fitted or top-dose-only effect, or another doubt; inactive = no such curve, though single readings can be large; an effect the other way counts as inactive or inconclusive. Potency is read from the fitted curve at half-maximal effect.
SMILES,HT1080 IDH1KD tx,HT1080NT lethal,MCF10A rereplic,KB-V1 MDR tox,SW480 rereplic,KB-3-1 cytotox
CCc1c(-c2ccc(OC)cc2)ncn1Cc1cccc(-c2ccccc2)c1,?,?,.,16.4µM*,.,?
O=C(Nc1ccccc1N1CCOCC1)c1cc(-c2ccncc2)nc2ccccc12,-26.3%,-25.6%,18.2%,18.4µM*,8.3%,i
CCN1CCN(C(=O)/C=C/c2ccc(C)o2)CC1,8.3%,14.8%,-64.2%,?,68.6%,i
CC(=O)NC1CCCc2c1cnn2-c1ccc(C(C)(C)C)cc1 (centres undefined),-2.6%,-0.5%,-0.5%,i,0.0%,i
COC(=O)c1ccc(Oc2cc(C)nc(-n3nc(C)cc3C)n2)cc1,1.12µM*,1.26µM*,2.06µM*,1.84µM*,0.82µM*,1.3µM*
Cc1ccc(C)c(S(=O)(=O)Nc2ccccc2C(=O)Nc2cc(C)on2)c1,?,?,?,i,?,?
CCN(CC)CCCNC(=O)c1c(C)oc2ncn(CC(C)C)c(=O)c12,.,.,.,i,.,i
CCOc1ccccc1C(=O)NC(C(=O)N(C)Cc1ccc2c(c1)OCO2)C(C)C (centres undefined),6.3%,6.7%,12.9%,?,7.6%,i
CC(=O)N1N=C(c2ccc3nccnc3c2)CC1c1ccccc1 (centres undefined),0.6%,5.0%,-2.8%,i,-1.1%,i
C=CCc1cccc(/C=N/NC(=O)c2ccc3nc[nH]c3c2)c1O,?,?,20.6µM*,i,?,?
COC(=O)c1ccc(NC(=O)Cc2coc3cc(C)ccc23)cc1,.,.,.,i,.,i
Cc1ccc(-c2n[nH]c(=S)n2C)cc1Cl,19.8%,11.3%,-1.8%,2.91µM*,-2.4%,4.11µM*
Cn1c(=O)n(C)c2cc(N3CCOCC3)c(NS(=O)(=O)c3ccc(Br)cc3)cc21,.,.,.,i,.,i
CC(C(=O)Nc1c2c(cc3c1CCC3)CCC2)N1CCCC1 (centres undefined),1.0%,-6.1%,0.0%,i,-9.3%,i
N#C/C(=C/c1ccc(N2CCOCC2)o1)c1nc2ccccc2[nH]1,?,-25.0%,18.1%,?,-0.3%,i
COc1cccc2c1Oc1nc(-c3ccccc3)nc(SCC(=O)N3CCCCC3)c1C2,.,.,.,i,.,i
COc1ccc(NC(=O)c2ccc(C(=O)Nc3ccc(OC)cc3OC)cc2)c(OC)c1,5.1%,11.8%,-6.8%,i,5.17µM*,i
COc1ccc(Nc2nnc(-c3ccc(C)c(S(=O)(=O)N4CCOCC4)c3)c3ccccc23)cc1,.,.,.,?,.,i
CCOC(=O)COC(=O)c1ccc(Oc2cc(C)nc(SC)n2)cc1,-0.8%,0.2%,5.8%,i,-5.2%,i
Cc1ccc(Oc2ccc(S(=O)(=O)NCC(C)(C)N3CCOCC3)cc2)cc1,-10.5%,-18.9%,20.6µM*,11.6µM*,-10.6%,?
CC1CCN(c2oc(-c3cccs3)nc2S(=O)(=O)c2ccc(Cl)cc2)CC1,.,.,.,i,.,i
Fc1ccc(N2CCN(Cc3nnc(-c4ccccc4Cl)o3)CC2)cc1,.,.,.,i,.,i
Clc1ccc(CSc2nc3ncccc3[nH]2)cc1,.,.,.,i,.,i
Cn1cc(C(=O)O)c(=O)c2cc(S(=O)(=O)N3CCCCC3)ccc21,.,.,.,i,.,i
COc1cccc(CNS(=O)(=O)c2ccc3[nH]c4c(c3c2)CCCCC4)c1,.,.,.,20.6µM*,.,20.6µM*
SMILES,HT1080 IDH1KD tx,HT1080NT lethal,MCF10A rereplic,KB-V1 MDR tox,SW480 rereplic,KB-3-1 cytotox
CCCc1cc(=O)[nH]c(SCCc2ccccc2)n1,0.4%,9.6%,-7.0%,16.4µM*,-8.1%,?
COc1ccc(NC(=O)C#Cc2ccccc2)cc1OC,18.4µM*,?,9.8%,?,26.8%,18.4µM*
Cc1nnc2c3ccccc3c(-c3cccc4ccccc34)nn12,8.1%,13.4%,?,11.6µM*,-1.7%,i
COc1ccc2c(C#CCCO)c(-c3ccc(S(C)(=O)=O)cc3)sc2c1,?,?,20.6µM*,i,?,i
COc1ccc(C2c3cc4c(cc3OC(NNC(N)=O)C2C)OCO4)cc1 (centres undefined),16.4µM*,?,?,9.2µM*,?,6.51µM*
CCN1CCc2nc3sc(C(=O)c4ccc(F)cc4)c(N)c3cc2C1,.,.,.,i,.,i
COc1ccc(CN(Cc2ccco2)c2cnc(S(C)(=O)=O)nc2C(=O)Nc2ccc(F)cc2)cc1,.,.,.,i,.,i
OCCN1CC(O)C(O)C(O)C1CO (centres undefined),.,.,4.3%,.,4.4%,.
COc1ccc(CNC(=O)CSc2nnc3c(n2)[nH]c2ccccc23)cc1,1.0%,2.1%,-6.3%,i,-1.4%,i
CCn1c(=NC(=O)C2COc3ccccc3O2)sc2c(C)ccc(OC)c21 (centres undefined),-0.1%,-0.9%,16.4µM*,?,31.0%,?
CNC(=S)N/N=C/c1cn(Cc2ccc(F)cc2)c2ccccc12,-28.2%,-27.2%,?,14.6µM*,-0.1%,?
CC(C)(C)SCCNC(=O)CN(c1ccc(F)c(Cl)c1)S(C)(=O)=O,-10.8%,-1.0%,-1.8%,18.4µM*,-1.0%,i
COc1ccc(NC(=O)C(NS(=O)(=O)c2ccc3c(c2)CCCC(=O)N3)C(C)C)c(OC)c1 (centres undefined),.,.,.,i,.,i
Cc1ccc(C2=NC(c3ccccc3)=Nc3ccc(Cl)cc3N2)cc1,.,.,.,i,.,i
O=c1cc(N2CCN(c3ccccc3Cl)CC2)[nH]c(=O)n1Cc1ccc(F)cc1,2.59µM*,?,2.06µM*,20.6µM*,?,4.61µM*
COc1ccccc1-n1c(-c2ccccc2)c[n+]2c1CCc1ccccc1-2,13µM*,14.6µM*,15.8%,i,-0.1%,3.26µM*
CCCCCCCCCCn1c2c(c(=N)c3c1CCC3)CCC2,?,1.03µM*,?,i,?,?
Cc1cccn2c(=O)c(C(=O)N3CCN(c4ccc(Cl)cc4)CC3)cnc12,.,.,.,i,.,i
O=C(N/N=C/c1cccc(Oc2ccccc2)c1)c1cccc(Br)c1,-29.1%,-17.9%,?,i,?,i
CC(C)n1nc(C(=O)Nc2cccc(S(=O)(=O)NCc3ccco3)c2)c2ccccc2c1=O,-6.1%,-12.8%,11.3%,20.6µM*,-0.2%,?
